From PubChem BioAssay
“And” between values parts separate entries of the source, which are not always exact repeats. Equal entries are not always repeated. The source made the active and inactive calls.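 The calls were made as follows, unless noted: active = compounds whose cell count with miR-34 switched on is under 0.7 times the count with it off; inactive = the rest.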

Tests used:
[1] = compounds altering viability of human ES cells (AID 493140; call rule not given here;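 also: cells exposed to compounds for four days before counting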); conditions: human embryonic stem cell survival screen; stronger effect = higher value
[2] = P. berghei load reduction in hepatocytes – cell-based, HepG2, luciferase luminescence, HepG2 viability, primary screen (AID 624349; in the data active = parasite load remaining mostly below about 12%, no sharp cut-off; inactive = mostly above about 10%;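 also: 100% = mean of DMSO negative control wells on the same plate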); conditions: P. berghei liver stage in HepG2, luciferase luminescence, concentration not given here; parasite load remaining: stronger effect = lower value; viability: measured here: HepG2 viability without parasites
[3] = Wnt pathway potentiators raising nuclear beta-catenin – imaging, WNT3A-conditioned medium, mouse C2C12, NPC library, primary screen (AID 1117326; in the data active = nuclear beta-catenin stimulation mostly above about 4.2%, no sharp cut-off; inactive = mostly below about 10%); conditions: stronger effect = higher value
[4] = stimulators of insulin release from INS-1E, primary screen, cell-based, 5 mM glucose, NPC library (AID 1117329;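 active = compound raises insulin release from rat beta cells at 5 mM glucose, no numeric limit stated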); conditions: rat INS-1E insulin secretion, at 10 µM, stronger effect = higher value
[5] = growth inhibition of GSK3B-pretreated HCT116 cells – cell-based, CellTiter-Glo, 0.2 to 20 µM (AID 1117336;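 active = compounds lowering colon cancer cell viability after pretreatment blocking the GSK3B kinase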); conditions: HCT116 viability after GSK3B inhibitor, at 20 µM, stronger effect = higher value
[6] = inhibition of endothelial tube formation, primary screen, imaging, VEGF stimulated, CD31 staining, tube area, NPC library (AID 1117340;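 active = compound that reduces growth-factor-driven endothelial tube area in a mixed cell culture, no cutoff stated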); conditions: VEGF-stimulated ADSC/ECFC co-culture, at 10 µM, stronger effect = higher value
[7] = GLP1 release stimulators, primary, NCI-H716, NPC library (AID 1117341;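 active = compound raises GLP1 secretion from the human gut endocrine cells, with no numeric limit stated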); conditions: NCI-H716 cells, at 10 µM, stronger effect = higher value
[8] = HCT116 colon cancer cell growth inhibition, primary screen, CellTiter-Glo luminescence, NPC library (AID 1117342;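 active = compounds that lower survival of HCT116 colon cancer cells in the luminescence readout, no numeric limit stated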); conditions: at 20 µM (top of the series)
[9] = reduced SW480 viability measured with CellTiter-Glo, NPC library, primary (AID 1117343;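 active = compounds that lower viability of the colon cancer cells in the luminescence readout, with no numeric limit stated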); conditions: CellTiter-Glo luminescence; at 20 µM (top of the series) unless noted
[10] = NPC library primary testing for decreased DLD-1 cell viability via CellTiter-Glo (AID 1117346;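 active = compounds that lower survival of DLD-1 colon cancer cells in the luminescence readout, no cutoff given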); conditions: DLD-1 viability, CellTiter-Glo luminescence; at 20 µM (top of the series)
[11] = EMT-state selective cytotoxicity in co-culture – imaging, PC-3E GFP, TEM4-18 mCherry, primary screen (AID 1345086;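 active = compounds killing one labelled cell type while sparing the other, by normalised counts and ratio limits, not self-fluorescent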;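 as to all read-outs here: cells exposed to compound for 72 h before imaging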;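 as to red/green cell ratio (normalised): normalised mesenchymal count divided by normalised epithelial count so high means epithelial killing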); conditions: PC-3E GFP / TEM4-18 mCherry co-culture, imaging cell counts, at 1 µM; for red/green cell ratio (normalised): actives lie on both sides, counts scaled to control wells, 1 = unselective
[12] = viability loss with induced miR-34 in A549 – imaging, A549 dox-inducible miR-34, nuclei and caspase counts, primary screen (AID 1347080); conditions: A549 miR-34 inducible, Hoechst nuclei count, 48 h
[13] = MELAS cybrid and Rieske KO viability enhancers – cell-based, MELAS cybrids, Rieske KO mouse fibroblasts, CellTiter-Glo, primary screen (AID 1508586;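 active = mean z-score across replicates of 1.96 or higher in either the MELAS or the Rieske mutant cell line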;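 also: z relative to plate mean and SD of compound and empty wells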); conditions: low glucose
[14] = biological target: NAD(+) hydrolase SARM1 (Homo sapiens) (UniProt Q6SZW1); test: blocking NAD cleavage by SARM1 SAM-TIR – cell lysate, NAD-Glo luminescence (AID 1508614;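 active = compound whose remaining NAD level is above about 45 nM, limit read from the data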;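 also: higher remaining NAD means stronger inhibition of SARM1 NADase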); conditions: SAM-TIR HEK293T lysate NADase, at 1 µM, stronger effect = higher value
[15] = growth inhibition, single agent or in combination, cell-based, chromothripsis tumors, cisplatin or BGB combos (AID 1671449; in the data active = inhibition above about 80%;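 also: cells exposed for 96 hours; 0% = vehicle DMSO and 100% = killing by high DMSO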); conditions: LFS_MB_P medulloblastoma cells
[16] = growth inhibition, single agent and combos, cell-based, chromothripsis tumors, cisplatin or BGB combos (AID 1671450; in the data active = inhibition above about 80%;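 also: cells exposed to compound for four days; 0% = vehicle DMSO and 100% = cell killing by high DMSO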); conditions: HDN33 neuroblastoma cells, stronger effect = higher value
[17] = growth inhibition, single agents and combos, ICB984, cell-based, cisplatin or BGB combos, synergistic combos for chromothripsis tumors (AID 1671451; call rule not given here;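 also: cells exposed for 96 hours before readout; 0% = vehicle DMSO and 100% = killing by high DMSO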); conditions: ICB984 medulloblastoma cells, drug combinations, stronger effect = higher value
[18] = growth inhibition, single agents and combos, HTB85, cell-based, BGB or cisplatin IC20 combos, synergistic combos for chromothripsis tumors (AID 1671453; in the data active = inhibition above about 80%;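 also: cells exposed for 96 hours before readout; 0% = vehicle DMSO and 100% = high DMSO killing control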); conditions: HTB85 osteosarcoma cells, drug combinations, stronger effect = higher value
[19] = growth inhibition, MDA-MB-436, cell-based, BGB or cisplatin combos, synergistic combos for chromothripsis tumors (AID 1671458; call rule not given here;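 also: cells exposed for 96 hours; 0% = vehicle DMSO and 100% = killing by high DMSO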); conditions: MDA-MB-436 breast carcinoma growth inhibition, drug combinations, stronger effect = higher value
[20] = measured here: epithelial PC-3E GFP cell survival
[21] = measured here: mesenchymal TEM4-18 mCherry cell survival
[22] = stronger effect = lower value, cell number ratio, induced over uninduced
[23] = measured here: relative caspase fold change +Dox/-Dox
[24] = measured here: total cells with miR-34 induction, stronger effect = lower value
[25] = measured here: total cells without miR-34 induction
[26] = MELAS cybrid survival, CellTiter-Glo 48 h, stronger effect = higher value
[27] = Rieske KO mouse fibroblast survival, CellTiter-Glo 72 h

Chain of NAD(+) hydrolase SARM1 (Homo sapiens) (Q6SZW1 whole entry, looked up): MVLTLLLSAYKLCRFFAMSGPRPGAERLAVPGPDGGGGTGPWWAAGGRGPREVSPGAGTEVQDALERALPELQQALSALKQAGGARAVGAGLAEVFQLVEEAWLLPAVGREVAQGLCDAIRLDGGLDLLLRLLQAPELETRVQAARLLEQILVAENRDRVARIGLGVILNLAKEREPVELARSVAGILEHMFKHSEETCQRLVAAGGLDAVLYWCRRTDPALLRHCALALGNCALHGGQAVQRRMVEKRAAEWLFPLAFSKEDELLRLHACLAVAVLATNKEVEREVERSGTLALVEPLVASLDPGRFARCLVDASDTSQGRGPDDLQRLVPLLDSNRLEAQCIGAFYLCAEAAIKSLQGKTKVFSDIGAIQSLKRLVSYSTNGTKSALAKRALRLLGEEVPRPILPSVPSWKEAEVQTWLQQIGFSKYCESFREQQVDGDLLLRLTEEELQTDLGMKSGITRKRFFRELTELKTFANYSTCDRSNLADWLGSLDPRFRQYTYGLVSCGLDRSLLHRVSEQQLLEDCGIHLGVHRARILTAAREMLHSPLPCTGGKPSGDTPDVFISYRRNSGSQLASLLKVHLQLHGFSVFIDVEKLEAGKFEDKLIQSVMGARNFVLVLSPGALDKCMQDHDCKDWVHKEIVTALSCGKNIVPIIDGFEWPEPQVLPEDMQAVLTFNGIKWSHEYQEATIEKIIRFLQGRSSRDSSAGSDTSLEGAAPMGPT

Compound: Cc1cc(=O)oc2cc(O)ccc12
- survival [1]: 5.33 (inactive)
- parasite load remaining [2]: 118% (inactive)
- viability [2]: 98.7%
- nuclear beta-catenin stimulation ([3]; at 10 µM): -0.6% (inactive)
- nuclear beta-catenin stimulation ([3]; stimulation, at 2 µM): -0.4%
- insulin secretion stimulation [4]: -1.7% (inactive)
- viability decrease [5]: -10.2% (inactive)
- tube area decrease [6]: -7.2% (inactive)
- GLP1 secretion stimulation [7]: 3.1% (inactive)
- inhibition of viability [8]: 13.6% (inactive)
- viability decrease (inhibition) [9]: 12.3% (inactive)
- viability decrease (inhibition) [10]: -2.45% (inactive)
- red/green cell ratio (normalised) [11]: 0.94 (inactive)
- normalised cell number [11, 20]: 1.05
- normalised cell number [11, 21]: 0.99
- fold change [12, 22]: 0.873 (inactive) and 0.847 (inactive) and 0.939 (inactive)
- fold change [12, 23]: 1.07 and 1.58 and 0.709
- cell count [12, 24]: 8530 and 9030 and 8940
- cell count [12, 25]: 9770 and 10700 and 9520
- z-score [13, 26]: -0.289 (inactive) and 0.464 (inactive)
- z-score [13, 27]: 0.286 and 0.338
- remaining NAD [14]: 10 nM (inactive)

Compound: CN1CCN(c2c(F)cc3c(=O)c(C(=O)O)cn4c3c2OCN4C)CC1
- nuclear beta-catenin stimulation ([3]; at 10 µM): -0.6% (inactive)
- nuclear beta-catenin stimulation ([3]; stimulation, at 2 µM): -2.1%
- insulin secretion stimulation [4]: -0.9% (inactive)
- viability decrease [5]: 7.3% (inactive)
- tube area decrease [6]: -6.4% (inactive)
- GLP1 secretion stimulation [7]: -0.1% (inactive)
- inhibition of viability [8]: 1.5% (inactive)
- viability decrease (inhibition) [9]: -15.8% (inactive)
- viability decrease (inhibition) [10]: -5% (inactive)
- red/green cell ratio (normalised) [11]: 0.85 (inactive)
- normalised cell number [11, 20]: 1.17
- normalised cell number [11, 21]: 1
- inhibition ([15]; at 0.5 µM, stronger effect = higher value): -17.7% (inactive)
- inhibition ([15]; measured here: combination with BGB IC20, at 0.005 µM): -16.9%
- inhibition ([15]; measured here: combination with BGB IC40, at 0.005 µM): -17.4%
- inhibition ([15]; measured here: combination with BGB IC40, at 0.05 µM): -36.9%
- inhibition ([15]; measured here: combination with cisplatin, at 0.5 µM, stronger effect = higher value): -51.4%
- inhibition ([15]; measured here: combination with cisplatin, at 5 µM, stronger effect = higher value): -32.3%
- inhibition ([16]; BGB combo, at 5 µM): 5.71%
- inhibition ([16]; at 0.5 µM): -7.25% (inactive)
- inhibition ([16]; cisplatin combo, at 5 µM): -1.82%
- inhibition ([16]; measured here: with BGB IC20 combination, at 0.5 µM): 5.2%
- inhibition ([16]; measured here: with cisplatin IC20 combination, at 0.5 µM): -12.1%
- inhibition ([16]; single agent, at 5 µM): -9.4%
- inhibition ([17]; BGB IC20 combo, at 0.005 µM): 9.65%
- inhibition ([17]; BGB IC40 combo, at 0.005 µM): -1.21%
- inhibition ([17]; BGB IC40 combo, at 0.05 µM): 1.28%
- inhibition ([17]; at 0.5 µM): -28.8% (inactive)
- inhibition ([17]; cisplatin combo, at 0.05 µM): -1.48%
- inhibition ([17]; cisplatin combo, at 0.5 µM): -25.3%
- inhibition ([17]; cisplatin combo, at 5 µM): -7.68%
- inhibition ([17]; measured here: 5 uM single agent, at 5 µM): -17.3%
- inhibition ([18]; at 0.5 µM): -12.7% (inactive)
- inhibition ([18]; measured here: with BGB IC20, at 0.5 µM): -22.2%
- inhibition ([18]; measured here: with BGB IC20, at 5 µM): -21.7%
- inhibition ([18]; measured here: with cisplatin IC20, at 0.5 µM): -26.4%
- inhibition ([18]; measured here: with cisplatin IC20, at 5 µM): -29.4%
- inhibition ([18]; single agent, at 5 µM): -8.81%
- inhibition ([19]; at 0.5 µM): -16.5% (inactive)
- inhibition ([19]; measured here: BGB combination, at 0.5 µM): -13.3%
- inhibition ([19]; measured here: BGB combination, at 5 µM): -9.95%
- inhibition ([19]; measured here: cisplatin combination, at 0.5 µM): -29.6%
- inhibition ([19]; measured here: cisplatin combination, at 5 µM): -33.2%

Compound: O=C(O)CN(CCN(CC(=O)O)CC(=O)O)CCN(CC(=O)O)CC(=O)O
- survival [1]: 5 (inactive)
- parasite load remaining [2]: 120% (inactive) and 34.8% (inactive)
- viability [2]: 101% and 170%
- nuclear beta-catenin stimulation ([3]; at 10 µM): -0.8% (inactive)
- nuclear beta-catenin stimulation ([3]; stimulation, at 2 µM): -1.5%
- insulin secretion stimulation [4]: 1.5% (inactive)
- viability decrease [5]: 79% (active)
- tube area decrease [6]: -14.3% (inactive)
- GLP1 secretion stimulation [7]: 0.1% (inactive)
- inhibition of viability [8]: 53.1% (active)
- viability decrease (inhibition) [9]: 79.5% (active)
- viability decrease (inhibition) [10]: 31.1% (inactive)
- red/green cell ratio (normalised) [11]: 1.45 (inactive)
- normalised cell number [11, 20]: 0.48
- normalised cell number [11, 21]: 0.7
- fold change [12, 22]: 1.07 (inactive) and 0.79 (inactive) and 0.864 (inactive)
- fold change [12, 23]: 1.26 and 1.98 and 3.01
- cell count [12, 24]: 8980 and 7930 and 10700
- cell count [12, 25]: 8380 and 10000 and 12300
- z-score [13, 26]: 0.621 (inactive)
- z-score [13, 27]: 0.97
- remaining NAD [14]: 10 nM (inactive)
